Results taken from PubChem BioAssay AID1117361 (Southern Research Institute, 2015).
The campaign covered roughly 3,600 compounds. About 900 (25%) were called active. These entries were drawn from the full list. Results with a measured potency or affinity are listed apart. Values without a mark were called inactive. How the calls were made is not given here.

The compounds below were run against Protein Tat (Human immunodeficiency virus type 1 group M subtype B (isolate HXB2)) (UniProt P04608) (assay: HIV-1 Tat–TAR interaction blockers – biochemical, fluorescence polarization, FAM-labeled TAR RNA, counter-screen for Vif-APOBEC3G degradation inhibitor project, dose response (AID 1117361)). Conditions: Tat-TAR RNA binding; series mostly up to 100 µM; inhibition: at the top concentration.

| Structure (SMILES) | outcome | inhibition |
| --- | --- | --- |
| Cc1ccc(-n2c(SCC(=O)NCc3ccco3)nc3c([nH]c4ccccc43)c2=O)cc1 | inactive |  |
| CC1CCc2c(sc3ncn4c(SCC(=O)NCc5ccco5)nnc4c23)C1 (stereo not drawn) |  | 2.03% |
| CCn1c(Cc2c(C)[nH]c3ccccc23)n[nH]c1=S |  | 20.5% |
| COc1ccc(-c2noc(Cc3cccs3)n2)cc1 |  | 4.09% |
| O=C(/C=C/c1ccc(O)c(O)c1)c1ccc(S(=O)(=O)N2CCCCCC2)cc1 |  | 19% |
| CCCNS(=O)(=O)c1ccc(NC(=O)c2ccccn2)cc1 |  | 1.36% |
| CC(C)(C)c1ccc(C(=O)Oc2ccc3c(c2)OCC3=O)cc1 |  | 2.34% |
| O=C1/C(=C\c2ccco2)CCC/C1=C\c1ccco1 |  | 16.8% [at 50 µM] |
| C=CCNC(=S)NNC(=O)c1ccccc1 | inactive |  |
| COc1ccc(N/N=C(\C#N)C(=N)SCc2ccccc2)cc1 | inactive |  |
| CC1(C)Cc2cccc(OCC(O)CN3CCN(c4ccccn4)CC3)c2O1 (stereo not drawn) | inactive |  |
| O=C1CNC(=O)/C1=C/c1ccc(Br)cc1 | inactive |  |
| CC1CC(C)CN(C(=O)COC(=O)CNS(=O)(=O)/C=C/c2ccccc2)C1 (stereo not drawn) |  | 4.73% |
| CCS(=O)(=O)N1CCN(C(=O)c2cccc3ccccc23)CC1 | inactive |  |
| CN(C)CCCNC(NC(=O)c1cccs1)C(Cl)(Cl)Cl (stereo not drawn) |  | 4.09% |
| Cc1nc2c3ccccc3n(CC(=O)c3ccc(F)cc3)c(=O)n2n1 |  | 4.09% |
| O=C(NC(=S)N1CCN(c2c(Cl)cccc2[N+](=O)[O-])CC1)c1cccs1 | inactive |  |
| COc1cc2c(cc1NC(=O)CC1SC(N3CCCC3)=NC1=O)oc1ccccc12 (stereo not drawn) |  | 1.35% |
| COc1ccc2nc(N3CCN(C(=O)c4ccc5ncsc5c4)CC3)sc2c1 | inactive |  |
| COc1ccc(C(=O)Nc2cccc(C(=O)N3CCN(C)CC3)c2)cc1 |  | 29.3% |
| COc1ccc(N2CCN(C(=O)c3ccc(C)c(Cl)c3)CC2)cc1 |  | 16.2% |
| O=S(=O)(c1ccc2nc(-c3ccco3)c(-c3ccco3)nc2c1)N1CCOCC1 | inactive |  |

| Structure (SMILES) | outcome | inhibition |
| --- | --- | --- |
| O=S(=O)(c1ccc(F)cc1)N(CCO)CC(O)Cn1c2ccccc2c2ccccc21 (stereo not drawn) | inactive |  |
| Cc1c(C(=O)N2CCN(c3ccc(F)cc3)CC2)sc2nc(-c3ccccc3)cn12 |  | 4.09% |
| CCS(=O)(=O)n1nc(-c2ccc(Cl)cc2)nc1SC |  | 0.68% |
| Cn1c(C(=O)NCCN2CCOCC2)cc2c(=O)n(C)c3ccccc3c21 |  | 10.8% |
| COc1ccc(CNC(=O)Cn2nc(C(F)(F)F)c3c2CCC3)cc1 | inactive |  |
| Cc1sc(NC(=O)c2ccccc2)c(C(=O)NCCN(C)C)c1C |  | 3.38% |
| CC1COCC(C)N1C1=C(Cl)C(=O)c2ccccc2C1=O (stereo not drawn) | inactive |  |
| NC(=O)C1CCN(C2=C(Cl)C(=O)c3ccccc3C2=O)CC1 | inactive |  |
| CCc1cc2c(=O)n(-c3ccc(C)cc3)cnc2s1 | inactive |  |
| COc1ccc(CCNS(=O)(=O)c2ccc3c(c2)CCN3C(=O)CCC(=O)O)cc1OC |  | 0.68% |
| COc1ccc(C2C(C(=O)NCCN(C)C)c3ccccc3C(=O)N2C)cc1OC (stereo not drawn) |  | 1.36% |
| CCCCN(CCCC)S(=O)(=O)c1ccc(NC(=O)c2cccs2)cc1 | inactive |  |
| [O-][n+]1onc2c1CCc1c-2nc(-c2ccccc2)n1OCc1ccccc1 |  | 3.38% |
| CCN(CCCNC(=O)C1CCCN(S(=O)(=O)CC)C1)c1cccc(C)c1 (stereo not drawn) |  | 1% |
| O=C(c1ccc2c(c1)OCCO2)C1CCN(C(=O)c2ccc(F)cc2)CC1 | inactive |  |
| CCc1ccccc1NC(=S)N(Cc1ccc(OC)cc1)CC1CCC(C(=O)O)CC1 (stereo not drawn) | inactive |  |
| CCn1cc(C(=O)NCc2ccc3c(c2)OCO3)c2cc(OC)c(OC)cc2c1=O |  | 3.41% |
| Cc1ccc(C(=O)C2C(c3cccs3)NC(=O)NC2(O)C(F)(F)F)cc1 (stereo not drawn) |  | 6.76% |
| CCOC(=O)C1=C(CN2CCN(c3ccc(F)cc3)CC2)NC(=O)NC1c1cccs1 (stereo not drawn) |  | 9.46% |
| Cn1cccc1C(=O)NC(=O)COC(=O)CC12CC3CC(CC(Br)(C3)C1)C2 |  | 16.7% [at 50 µM] |
| CC1=C(C(=O)OCC(Cl)(Cl)Cl)N2C(=O)C(NC(=O)Cc3ccccc3)C2SC1 (stereo not drawn) | inactive |  |
| O=C(Cc1ccccc1)Nc1scc(-c2ccccc2)c1C(=O)N1CCOCC1 |  | 8.11% |

| Structure (SMILES) | outcome | inhibition |
| --- | --- | --- |
| CC(=O)[C@@]1(O)CC[C@H]2[C@@H]3CCC4=CC(=O)CC[C@]4(C)[C@H]3CC[C@@]21C |  | 7.42% |
| Cc1sc(-c2ccncc2)nc1OC(=O)c1ccccc1 |  | 8.87% |
| COc1ccc(S(=O)(=O)NC2CC(C)(C)NC(C)(C)C2)c(C)c1C |  | 3.41% |
| Cc1sc2nc(C)n(/N=C/c3ccccc3O)c(=O)c2c1C | inactive |  |
| C=CCNC(=O)c1cc(=O)c2ccccc2o1 |  | 1.35% |
| Cc1nn(-c2ccc(Cl)cc2)c2[nH]c(=O)c(CNCc3ccc4c(c3)OCO4)cc12 |  | 4.05% |
| O=c1oc(/C=C/c2ccccc2)nc2sc3c(c12)CCC3 |  | 6.76% |
| O=[N+]([O-])c1cc(C(F)(F)F)ccc1N1CCN(S(=O)(=O)c2ccc3ccccc3c2)CC1 |  | 4.09% |
| COC(=O)C1=C(Nc2ccc(OC)cc2)C=C(C)C(C(=O)OC)C1c1ccc(C)cc1 (stereo not drawn) |  | 1.36% |
| CC1(C)CC(NS(=O)(=O)c2ccccc2)CC(C)(C)N1 |  | 2.73% |
| CC1(C)C2CCC1(C)C(NC1=NCCC1)C2 (stereo not drawn) |  | 6.08% |
| CC(=NCc1ccc2c(c1)OCO2)C1=C(O)c2ccccc2C1=O |  | 1.35% |
| CCCN(CCC)C(=O)c1cc(-c2ccc3c(c2)OCO3)nc2ccccc12 |  | 6.76% |
| CC(OC(=O)CC1CCCC1)C(=O)Nc1ccc(Cl)cn1 (stereo not drawn) | inactive |  |
| Nn1c(SCC(=O)NC2CCCc3ccccc32)nnc1-c1cccs1 (stereo not drawn) |  | 1.35% |
| COc1ccccc1CNS(=O)(=O)c1cccc(S(=O)(=O)N2CCOCC2)c1 | inactive |  |
| COC(=O)C1C2CCC(C2)C1C(=O)OCC(=O)c1ccc(C)cc1 (stereo not drawn) | inactive |  |
| CC(C)CC(=O)N(c1ccc(F)cc1)C1C=CS(=O)(=O)C1 (stereo not drawn) |  | 2.03% |
| O=C(CCl)N1N=C(c2ccco2)CC1c1ccco1 (stereo not drawn) | inactive |  |
| Cc1cc(C)cc(NC(=S)NC(=O)CCN2C(=O)c3ccccc3C2=O)c1 |  | 2.7% |
| CCCCOc1cccc(C(=O)NC(=S)Nc2ccc(Cl)c(C(=O)O)c2)c1 | inactive |  |
| COc1ccc(N2CCN(c3nc4ccccc4nc3NS(=O)(=O)c3ccccc3)CC2)cc1 |  | 17.6% |

| Structure (SMILES) | outcome | inhibition |
| --- | --- | --- |
| COC(=O)c1ccc(C)c(NS(=O)(=O)c2ccc(NC(C)=O)cc2)c1 | inactive |  |
| CC(=O)Nc1ccc(S(=O)(=O)Nc2cccc(-c3nc4ccccc4o3)c2)cc1 |  | 3.38% |
| CCc1ccc(-c2cc(C(=O)Nc3ccc(S(=O)(=O)NC(C)=O)cc3)c3ccccc3n2)cc1 |  | 21.6% |
| COc1ccc(NCc2nnc(SCC(=O)N3CCCc4ccccc43)o2)cc1 |  | 7.43% |
| O=c1oc(-c2cccnc2)nc2ccccc12 | inactive |  |
| CC(C)(C)c1ccc(NC(=S)NCc2cccnc2)cc1 | inactive |  |
| FC(F)Oc1ccccc1NC(=S)Nc1cccnc1 |  | 4.12% |
| COc1ccc(N2C(=O)C3CCCN3C2c2ccc(C)cc2)cc1 (stereo not drawn) | inactive |  |
| Cn1c(CNC(=O)C2CCCCC2)cc2cc(Cl)ccc21 | inactive |  |
| CS(=O)(=O)N1CCC(C(=O)NCCc2ccccc2)CC1 | inactive |  |
| CC(CN1CCN(C)CC1)OC(=O)c1ccccc1Cl (stereo not drawn) | inactive |  |
| COc1ccc(C)cc1NC(=O)c1[nH]c(C)c(C(C)=O)c1C |  | 4.73% |
| COc1ccccc1N1CCN(C(=O)C(F)F)CC1 |  | 0.33% |
| O=C(NCc1ccc(N2CCCC2=O)cc1)NC1CCCCC1 |  | 1.35% |
| Cc1ccc2nc(C3CCN(CC(=O)Nc4ccc5c(c4)OCCO5)CC3)[nH]c2c1 |  | 4.73% |
| O=C1NC2(CCCCC2)NN1c1ccccc1 |  | 1.35% |
| Cc1cc(C)c2c(c1)[C@@H]1C=CC[C@@H]1[C@H](c1ccc(S(=O)(=O)N3CCOCC3)cc1)N2 |  | 19.8% |
| O=C(O)c1ccc2c(c1)C(c1ccccc1)OC2=O (stereo not drawn) |  | 24.6% |
| CCC(C)NS(=O)(=O)c1ccc(S(=O)(=O)N(CC(=O)Nc2ccccc2)CC2CCCO2)cc1 (stereo not drawn) | inactive |  |
| COc1ccccc1S(=O)(=O)Cc1ccc(C(=O)N2CCN(c3ccccn3)CC2)o1 |  | 8.78% |
| CCN1CCN(CCCNC(=O)c2ccc3c(c2)NC(=O)c2ccccc2S3)CC1 | inactive |  |
| CC1(C)CC(=O)C2=C(C1)N(Cc1ccc(F)cc1)C(=O)C2(NC(=O)c1cccnc1)C(F)(F)F (stereo not drawn) |  | 1.35% |

| Structure (SMILES) | outcome | inhibition |
| --- | --- | --- |
| CC(=O)Nn1cc2c(=O)n(C)c(=O)n(C)c2c1 |  | 13.5% |
| CCN(CC)CCN1C(=O)c2ccccc2NC1c1ccc(N(C)C)cc1 (stereo not drawn) | inactive |  |
| COc1cc(NC(=O)c2cc3nc(C)cc(C)n3n2)c(OC)cc1Cl |  | 8.78% |
| Cc1ccc2c(c1)c(CC(=O)Nc1ccc(C)c(F)c1)c(C(=O)O)n2C | inactive |  |
| Nc1ccc(-c2nc3cc(N)ccc3n2CCO)cc1 | inactive |  |
| COc1ccc(S(=O)(=O)NCc2ccccn2)c(Cl)c1Cl |  | 1.35% |
| CCN(CC)CCNC(=O)CCn1c(=S)[nH]c2cc3c(cc2c1=O)OCO3 | inactive |  |
| C=CCn1cc(-c2ccccc2)cc(C#N)c1=O |  | 5.41% |
| Cc1ccc(CSc2nc3c(c(N(C)C)n2)CCCC3)cc1 | inactive |  |
| CCN(CC)CCCNC(=O)CSc1nc(-c2cccs2)cc(C(F)(F)F)n1 | inactive |  |
| COC(=O)/C=c1\sc2n(c1=O)C(C)=CC(C)(C)N=2 |  | 1.36% |
| CCOC(=O)CCC(=O)N1CCOCCN(C(=O)CCC(=O)OCC)CCOCC1 |  | 2.7% |
| Cc1ccc(N=Cc2nc(-c3ccc(C)cc3)oc2O)cc1 | inactive |  |
| CC(C)(C)NC(=O)CSc1nnc(-c2ccccn2)n1Cc1ccccc1 | inactive |  |
| COc1ccc(CNC(=O)c2c(-c3cc(Cl)c(OC)c(Cl)c3)noc2C)cc1 | inactive |  |
| OCCCNc1ncnc2c1[nH]c1ccccc12 | inactive |  |
| CC(=O)Nc1cccc(-c2cc(-c3c(Cl)cccc3Cl)no2)c1 | inactive |  |
| O=C(CCn1nc(-c2ccccc2)ccc1=O)N1CCCC1 |  | 8.11% |
| CN1CCN(S(=O)(=O)c2ccc(NC(=S)NC(=O)c3ccc(Cl)cc3)cc2)CC1 |  | 6.14% |
| Cc1cccc(OCCCC(=O)NC(C)c2ccccc2)c1 (stereo not drawn) |  | 5.46% |
